Our source for the Potency, activity, negative = inhibition and activation values is PubChem BioAssay (NCATS).

Experiment [1] has as its target Cytochrome P450 2C9 (Homo sapiens) (UniProt P11712). Put plainly: qHTS Assay for Inhibitors and Substrates of Cytochrome P450 2C9 (AID 883). Note: % is set by controls: 0 for no effect and ±100 for the full control effect; nearly all actives have a fitted effect of over 60% in size. An outline of the steps:
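Inhibition of CYP2C9 is scored as loss of luminescence, with 57uM sulphaphenazole defining 100% inhibition. Substrate Luciferin-H is used at 100uM, equal to its KM; enzyme at 10nM in 25mM KPO4, 60 min at 37C with NADPH regeneration.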
(qHTS replaces the single test concentration by a dilution series.)

The target of experiment [2] is Cytochrome P450 3A4 (Homo sapiens) (UniProt P08684). Kind of experiment: qHTS Assay for Inhibitors and Substrates of Cytochrome P450 3A4 (AID 884). Note: % is set by controls: 0 for no effect and ±100 for the full control effect; nearly all actives have a fitted effect of over 50% in size. An outline of the steps: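 20 nM human CYP3A4 with 25 uM Luciferin-PPXE (at KM) in 200 mM KPO4, preincubated 10 min with compound; NADPH regeneration started a 60 min RT reaction. Luciferin detected by luminescence, normalized to 57 uM ketoconazole as full inhibition.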
Sequence of Cytochrome P450 3A4 (Homo sapiens) (P08684 whole entry, looked up): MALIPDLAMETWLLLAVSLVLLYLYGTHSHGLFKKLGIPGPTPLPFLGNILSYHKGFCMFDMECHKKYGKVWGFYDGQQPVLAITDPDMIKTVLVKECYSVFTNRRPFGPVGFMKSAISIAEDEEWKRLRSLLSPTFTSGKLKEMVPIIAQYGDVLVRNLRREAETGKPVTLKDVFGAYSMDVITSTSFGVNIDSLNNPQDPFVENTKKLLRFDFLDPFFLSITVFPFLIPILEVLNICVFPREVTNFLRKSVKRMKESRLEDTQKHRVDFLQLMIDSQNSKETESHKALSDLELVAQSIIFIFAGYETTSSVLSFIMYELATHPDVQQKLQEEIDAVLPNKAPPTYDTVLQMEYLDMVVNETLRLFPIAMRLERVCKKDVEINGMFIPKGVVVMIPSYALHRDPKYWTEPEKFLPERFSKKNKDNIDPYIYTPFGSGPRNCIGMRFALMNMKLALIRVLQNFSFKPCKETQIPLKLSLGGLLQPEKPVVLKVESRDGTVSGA

The target of experiment [3] is Lysosomal acid glucosylceramidase (Homo sapiens) (UniProt P04062). Put plainly: Glucocerebrosidase-p2 (AID 348; in the data active = potency below about 10 µM; note: potency is the fitted concentration of half-maximal effect). The following applies: purified GBA, blue fluorogenic substrate, 40 min. An outline of the steps:
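Compounds titrated from 0.6 nM upwards against 0.2 nM enzyme in pH 5.9 citric acid/KH2PO4, taurocholate, tween-20; blue fluorogenic substrate 80 uM, 40 min room temperature, stopped and read Ex 365/Em 440 for AC50.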

Experiment [4] in a line: qHTS profiling for inhibitors of Plasmodium falciparum proliferation (AID 504749).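 Note: 0% = DMSO vehicle and full inhibition = artemisinin control; nearly all actives have a fitted effect of over 60% in size.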 The settings on record: P. falciparum in erythrocytes, SYBR Green DNA, 72 h, at 28.7 µM (top of the series). An outline of the steps: (§1)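 Three-day growth assay of blood-stage parasites in erythrocytes (0.3% parasitemia, 2.5% hematocrit) at 37 C, 5% CO2, quantified by SYBR Green DNA staining after overnight detergent lysis.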

A further experiment relates to AS120. Described as above. The settings on record: P. falciparum in erythrocytes, SYBR Green DNA, 72 h; series mostly up to 28.7 µM. An outline of the steps: as §1
The subject of another experiment is ATS189. The description is as above. The following applies: P. falciparum in erythrocytes, SYBR Green DNA, 72 h; series mostly up to 28.7 µM. An outline of the steps:
as §1

The next experiment concerns CP185. The experiment is described as above. The settings on record: P. falciparum in erythrocytes, SYBR Green DNA, 72 h; series mostly up to 28.7 µM. An outline of the steps:
as §1

A further experiment relates to CP191. The experiment is described as above. The settings on record: P. falciparum in erythrocytes, SYBR Green DNA, 72 h; series mostly up to 28.7 µM. The procedure, abridged:
as §1

For another experiment, the system named is CP192. The description is as above. The settings on record: P. falciparum in erythrocytes, SYBR Green DNA, 72 h; series mostly up to 28.7 µM. The procedure, abridged: as §1
The next experiment concerns CP201. The description is as above. The following applies: P. falciparum in erythrocytes, SYBR Green DNA, 72 h; series mostly up to 28.7 µM. The procedure, abridged:
as §1

For the next experiment, the system named is CP203. Described as above. The settings on record: P. falciparum in erythrocytes, SYBR Green DNA, 72 h; series mostly up to 28.7 µM. An outline of the steps: as §1
Another experiment has as its system CP247. The experiment is described as above. The settings on record: P. falciparum in erythrocytes, SYBR Green DNA, 72 h; series mostly up to 28.7 µM. An outline of the steps: as §1
The subject of a further experiment is CP305. Described as above. The settings on record: P. falciparum in erythrocytes, SYBR Green DNA, 72 h; series mostly up to 28.7 µM. The procedure, abridged: as §1
A further experiment concerns DFO2036. The experiment is described as above. The settings on record: P. falciparum in erythrocytes, SYBR Green DNA, 72 h; series mostly up to 28.7 µM. The procedure, abridged:
as §1

The test system of the next experiment is DIV30. The experiment is described as above. The settings on record: P. falciparum in erythrocytes, SYBR Green DNA, 72 h; series mostly up to 28.7 µM. An outline of the steps:
as §1

The next experiment deals with P94_40. The experiment is described as above. The following applies: P. falciparum in erythrocytes, SYBR Green DNA, 72 h; series mostly up to 28.7 µM. The procedure, abridged:
as §1

The subject of another experiment is PC49. The description is as above. The settings on record: P. falciparum in erythrocytes, SYBR Green DNA, 72 h; series mostly up to 28.7 µM. An outline of the steps: as §1
For the next experiment, the system named is W2. The description is as above. The following applies: P. falciparum in erythrocytes, SYBR Green DNA, 72 h; series mostly up to 28.7 µM. An outline of the steps:
as §1

The nature of experiment [5]: qHTS Assay for Identification of Small Molecule Agonists for Hypoxia Response Element Signaling Pathway (AID 914; active = well fitted activation curve with a large enough effect in the signal ratio, with a control signal flat, not every such curve was filed as active; the % refers to the signal ratio; note: potency is the fitted concentration of half-maximal effect; for activation: % of control where 0% means no effect). The following applies: ME-180 (cervical carcinoma) HRE-bla reporter, beta-lactamase ratio, CoCl2, 17 h; activation: active compounds read high. The procedure, abridged: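 HRE-bla ME-180 cells, overnight plating in Opti-MEM with 0.5% dialyzed FBS; cpd titration + EC50 CoCl2, 17 h, 37 degrees Celsius; CCF4 2.5 h RT; 460/530 nm ratio; AC50.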

SMILES strings stand for the structures. Unmarked numbers belong to inactive results. Results filed as inconclusive are left out. The source made the active and inactive calls. Unless noted, calls come from the whole dose curve; as a rule, active = well fitted curve in the direction sought with a large enough effect; inconclusive = small, poorly fitted or top-dose-only effect, or another doubt; inactive = no such curve, though single readings can be large; an effect the other way counts as inactive or inconclusive.

Sequence of Lysosomal acid glucosylceramidase (Homo sapiens) (P04062 whole entry, looked up): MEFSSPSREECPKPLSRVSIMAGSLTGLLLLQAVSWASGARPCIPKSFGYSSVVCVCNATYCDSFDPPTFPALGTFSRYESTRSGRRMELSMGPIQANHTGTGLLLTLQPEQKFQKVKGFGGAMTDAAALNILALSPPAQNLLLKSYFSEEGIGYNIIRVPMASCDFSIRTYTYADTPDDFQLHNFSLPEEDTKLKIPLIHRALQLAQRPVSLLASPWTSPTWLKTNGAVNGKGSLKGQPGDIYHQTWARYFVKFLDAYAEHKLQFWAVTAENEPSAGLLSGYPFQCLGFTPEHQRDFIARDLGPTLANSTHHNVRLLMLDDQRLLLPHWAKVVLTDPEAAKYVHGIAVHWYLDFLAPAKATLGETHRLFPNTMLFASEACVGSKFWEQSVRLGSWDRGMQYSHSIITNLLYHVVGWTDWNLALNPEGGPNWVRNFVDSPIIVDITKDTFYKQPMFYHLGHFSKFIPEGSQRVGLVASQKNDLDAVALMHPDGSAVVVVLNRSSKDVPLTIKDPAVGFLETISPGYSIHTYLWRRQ
Sequence of Cytochrome P450 2C9 (Homo sapiens) (P11712 whole entry, looked up): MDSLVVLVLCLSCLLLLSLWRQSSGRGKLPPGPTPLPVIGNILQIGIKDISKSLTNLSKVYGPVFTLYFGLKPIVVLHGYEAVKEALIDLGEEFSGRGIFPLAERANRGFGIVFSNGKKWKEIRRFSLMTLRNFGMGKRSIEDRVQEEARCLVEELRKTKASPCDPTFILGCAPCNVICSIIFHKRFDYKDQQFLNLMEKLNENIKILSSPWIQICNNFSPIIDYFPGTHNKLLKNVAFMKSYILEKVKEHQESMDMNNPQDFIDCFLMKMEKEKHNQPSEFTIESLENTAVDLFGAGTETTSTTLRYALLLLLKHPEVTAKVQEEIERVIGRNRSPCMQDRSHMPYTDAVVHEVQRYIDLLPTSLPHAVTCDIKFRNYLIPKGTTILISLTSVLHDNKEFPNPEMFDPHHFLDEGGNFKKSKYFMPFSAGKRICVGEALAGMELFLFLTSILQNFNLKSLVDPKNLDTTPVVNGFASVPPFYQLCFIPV

Regarding `CSc1nc(N)c2ncn([C@@H]3O[C@@H](COP(=O)(O)OP(=O)(O)OP(=O)(O)O)[C@@H](O)[C@H]3O)c2n1`, the Potency result in experiment [1] and in experiment [2] was “inactive” in each case.

Take `O=C1C=C(N2CCN(c3ccccn3)CC2)C(=O)c2c(O)ccc(O)c21`: the Potency in [3] is above 11.4 µM.

On to `C[N+]1(C)[C@@H]2CC(OC(=O)[C@@H](CO)c3ccccc3)C[C@@H]1[C@H]1O[C@H]12` (stereo partly specified), for which the Potency in experiment [3] was above 11.4 µM. For the same molecule, the results for the activity, negative = inhibition in [4] (parasite line A) and in experiment [4] (parasite line B) were 5.68% and -7.21%, respectively. Also, the Potency result in the experiment on AS120, with ATS189, with CP185, in the experiment with CP191, in the experiment on CP192 and in the experiment with CP201 was “inactive” in each case. For the same molecule, the Potency result with CP203, with CP247, in the experiment with CP305, in the experiment with DFO2036, in the experiment with DIV30 and in the experiment on P94_40 was “inactive” throughout. In addition, the Potency result in the experiment with PC49 and in the experiment with W2 was “inactive” in each case.

Turning to `N#CCCn1c(=O)c(-c2ccccc2)nc2cnc(N3CCNCC3)nc21`, the Potency in [3] was above 11.4 µM; in experiment [5] it was 3.16 µM (active).

Turning to `N[C@H](COP(=O)(O)O)C(=O)O`, the Potency result (in experiment [1]; in the experiment on AS120; in the experiment on ATS189; in the experiment on CP185; in the experiment with CP191; in the experiment with CP192) was “inactive” throughout. Further, the Potency entry in the experiment with CP201, in the experiment with CP203, in the experiment with CP247, with CP305, in the experiment with DFO2036 and in the experiment with DIV30 was “inactive” in each case. Further, the Potency entry in the experiment with P94_40, with PC49 and with W2 was “inactive” throughout. Besides, the values for the activity, negative = inhibition in [4] (parasite line A) and in experiment [4] (parasite line B) were 15.2% and 6.94%, respectively.

Regarding `CN(C)[C@H]1C(=O)C(C(=O)NCN2CCCC2)=C(O)[C@]2(O)C(=O)C3=C(O)c4c(O)cccc4[C@](C)(O)[C@H]3C[C@H]12`, the activity, negative = inhibition was 9.1% in experiment [4] (parasite line A) and 1.72% in experiment [4] (parasite line B). The Potency result in the experiment on AS120, with ATS189, in the experiment on CP185, with CP191, in the experiment on CP192 and in the experiment with CP201 was “inactive” throughout. Also, the Potency entry in the experiment on CP203, with CP247, with CP305, in the experiment with DFO2036, in the experiment on DIV30 and in the experiment with P94_40 was “inactive” throughout. For the same molecule, the Potency result in the experiment on PC49 and with W2 was “inactive” in each case.

Take `CC(C)(C)c1ccc([C@@H](O)CCCN2CCC(C(O)(c3ccccc3)c3ccccc3)CC2)cc1`: in [5], the activation is 18.6%.
